# Shown are actives, neighbours in structure and some others; about 3.2% of the full set was active somewhere.
# GDH-TPI counter-1: inhibits GDH-TPI coupling enzymes, artifact for Mtb FBA screen | GDH-TPI coupled enzyme counterscreen, NADH absorbance | inhibition, % at 4.8 µM | 360,000 tested, 1.2% active | AID 588335; in the data active means inhibition above about 30%;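 further: 0% = DMSO wells and 100% = wells lacking the enzyme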
# UGM FP inh: inhibitors of M. tuberculosis UDP-galactopyranose mutase; purified UGM, fluorescence polarization probe displacement; inhibition, % at 10 µM; 320,000 tested, 0.06% active; in the data active means inhibition above about 10%, passing the limit was not always enough; inconclusive means no clear call, values can overlap the other calls
# PriA SSB inh: K. pneumoniae PriA-SSBct interaction inhibition; AlphaScreen SSBct-PriA binding, biotinylated peptide; inhibition, % at 33 µM; 430,000 tested, 0.6% active; in the data active means inhibition mostly above about 37%, no sharp cut-off; inactive means mostly below about 20%;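 further: plate controls were negative control peptide for no effect and reference peptide for full effect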
# Mtb betalactam: beta-lactam sensitization of Mtb H37Rv; 330,000 tested, 0.27% active; M. tuberculosis H37Rv growth with meropenem, percent inhibition; inhibition, % at 25 µM; call rule not given here;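 further: growth measured after seven days incubation then overnight dye step; 0% = bacteria only wells and 100% = bacteria with antibiotic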
# Mtb FBA inh: inhibits M. tuberculosis FBA enzyme | purified M. tuberculosis FBA, fluorescence read-out | inhibition, % at 1 µM | 360,000 tested, 2.3% active;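 further: 0% = vehicle and 100% = reference inhibitor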
# Target sequence (P9WQA3 whole entry, looked up): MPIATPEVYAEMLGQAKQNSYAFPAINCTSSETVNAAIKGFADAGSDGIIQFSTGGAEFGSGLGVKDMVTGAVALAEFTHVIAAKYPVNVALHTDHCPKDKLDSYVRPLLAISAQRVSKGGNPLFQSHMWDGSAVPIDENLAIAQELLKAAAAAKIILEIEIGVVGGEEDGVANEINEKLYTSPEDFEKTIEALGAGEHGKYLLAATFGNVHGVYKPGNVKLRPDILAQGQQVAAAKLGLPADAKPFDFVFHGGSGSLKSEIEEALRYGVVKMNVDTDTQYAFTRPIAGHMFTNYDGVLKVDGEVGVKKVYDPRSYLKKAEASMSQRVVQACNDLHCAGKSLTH
# Rv3671c inh: Rv3671c (M. tuberculosis) protease inhibition | AID 2606 | 320,000 tested, 0.048% active | inhibition, % at 5.96 µM | P9WHR9; in the data active means inhibition above about 38%;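 further: extracellular domain of Rv3671c used as enzyme; 0% = enzyme with DMSO and 100% = no enzyme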
# Mtb FBA inh conf: Mtb FBA inhibition, confirmed; purified M. tuberculosis FBA, fluorescence read-out; shares compounds with Mtb FBA inh; inhibition, % at 1 µM; 5,600 tested, 78% active;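 further: 0% = vehicle wells and 100% = reference inhibitor wells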
# GDH-TPI counter-2: counter-screen for M. tuberculosis FBA inhibitors: GDH-TPI coupled enzyme inhibition; inhibition, % at 1 µM; GDH-TPI coupled enzyme counterscreen, fluorescence; 5,600 tested, 81% active; shares compounds with Mtb FBA inh; in the data active means inhibition above about 10%
# An asterisk follows results filed as active; i = inactive; ? = inconclusive; . = not tested or not shown; + = active, no number. Unless noted, no stated cut-off is given here; in the data, active means inhibition above about 27%; inactive means the rest.
SMILES,GDH-TPI counter-1,UGM FP inh,PriA SSB inh,Mtb betalactam,Mtb FBA inh,Rv3671c inh,Mtb FBA inh conf,GDH-TPI counter-2
CCOc1ccc2[nH]c3c(NCCCOC)ncnc3c2c1,1,2,-15,9,110*,.,+,+
O=C(NCCc1cn2cccnc2n1)C1CCC(=O)N(Cc2ccccc2F)C1 (stereo not drawn),6,.,.,.,94*,.,60*,39*
CC(=O)Nc1ccc(NC(=O)COc2cccc3c2OC(C)(C)C3)cc1,3,2,4,1,2,-7,.,.
COc1cccc2c(=O)c3ccoc3n(C)c12,22,4,3,-4,40*,1,75*,57*
CCO[C@H]1c2c(ccc3ccc(=O)oc23)OC(C)(C)[C@@H]1O,20,0,-6,1,59*,4,137*,96*
COc1ccc(C2C(C(=O)N3CCOCC3)=C(C)NC3=C2C(=O)CC(C)(C)C3)c(OC)c1 (stereo not drawn),9,-1,1,2,58*,-10,+,+
Cc1nc2ccccn2c1C(=O)NN=Cc1ccccc1[N+](=O)[O-],.,.,-9,.,.,.,.,.
CCOC(=O)c1[nH]c2cc(OC)c(OC)cc2c1NC(=O)CN(C)C1CCCCC1,40*,-2,20,-6,33*,1,8,-3
Cc1c(OCC(=O)N(C)C)ccc2c3c(c(=O)oc12)CCCCC3,16,2,-3,3,88*,-22,1,-4
CCN(CC)c1ccc2c(C)cc(=O)oc2c1,14,-1,-46,3,108*,-1,125*,88*
O=C(NN=Cc1cccc(Oc2ccccc2)c1)c1ccncc1,.,.,6,.,.,.,.,.
COc1cccc(C=NNc2ccnc(=O)[nH]2)c1O,.,.,-3,.,.,.,.,.
c1ccc(Nc2ccc3ccccc3c2)cc1,1,.,5,.,33*,.,145*,97*
CCOc1ccccc1CNC(=O)c1ccc2c(c1)N(CC)CCS2,14,4,-6,-5,74*,4,26,21*
COc1cccc(-c2csc(-n3nc(C)cc3NC(=O)CCCc3ccccc3)n2)c1,.,.,-1,.,.,.,.,.
CCOC(=O)C1=C(c2ccccc2)OC(N)=C(C#N)C1c1ccncc1 (stereo not drawn),6,-3,10,1,43*,1,67*,66*
COc1ccccc1CC(=O)N1CCN(Cc2nncn2C2CCCCC2)CC1,.,.,-5,.,.,.,.,.
Cc1nc2oc(-c3ccccc3)nc2cc1N,.,.,-10,.,.,.,.,.
Cc1ccn2c(=O)c(NC(=O)c3ccc(Cl)c([N+](=O)[O-])c3)c(C)nc2c1,.,.,0,.,.,.,.,.
COc1ccccc1-c1cc2nc(-c3ccccc3)cc(N3CCN(C(=O)c4ccoc4)CC3)n2n1,12,.,.,.,55*,.,4,1
Cc1nnsc1C(=O)Nc1ccc(S(=O)(=O)N2CCOCC2)cc1,.,.,4,.,.,.,.,.
O=C(CCCOc1ccc(Cl)cc1Cl)NN=Cc1ccco1,.,.,-12,.,.,.,.,.
Cc1ccc(NC(=O)NCC#CCN(C)C)cc1C,.,.,-11,.,.,.,.,.
O=C(COC(=O)c1cc(-c2cccs2)nc2ccccc12)NC1CCS(=O)(=O)C1 (stereo not drawn),15,1,-24,4,48*,-11,44*,29*
O=C(O)c1ccc(N/N=C/c2ccc(-c3cc(Cl)ccc3Cl)o2)cc1,22,-2,i,55,8,25,.,.
SMILES,GDH-TPI counter-1,UGM FP inh,PriA SSB inh,Mtb betalactam,Mtb FBA inh,Rv3671c inh,Mtb FBA inh conf,GDH-TPI counter-2
CCOc1cc2[nH]c(=S)n(CCCN(CC)CC)c(=O)c2cc1OCC,8,-1,0,-18,0,3,.,.
Cc1ccc(-c2nc3cnccn3c2Nc2ccccc2)o1,26,1,0,1,2,-4,.,.
N#CC(=NNc1ccccc1)C(=N)N1CCCCCC1,.,.,4,.,.,.,.,.
COCCN(CCOC)S(=O)(=O)c1ccc(C(=O)Nc2nc(-c3ccccc3)c(-c3ccccc3)s2)cc1,.,.,-5,.,.,.,.,.
O=C(NCc1csc2ncnn12)C1CCCN(c2ccc(-n3cncn3)nn2)C1 (stereo not drawn),.,.,-9,.,.,.,.,.
O=c1c2ccccc2nc2n1CCCCC2,-8,2,-9,-6,-14,-13,.,.
COc1ccc(SCC2CCN(C(=O)c3cccc4ccccc34)CC2)cc1,.,.,23,.,.,.,.,.
Cc1cccc(Oc2coc3cc(O)ccc3c2=O)c1,10,2,4,7,37*,-2,72*,63*
CCc1ccccc1Oc1coc2cc(O)ccc2c1=O,15,5,-10,6,31*,1,111*,75*
Cc1c(O[C@@H]2O[C@H](CO)[C@@H](O)[C@H](O)[C@H]2O)ccc2c1oc(=O)c1ccccc12,14,-1,6,24,88*,.,62*,52*
N#Cc1c(N2C(=O)c3ccc(C(=O)O)cc3C2=O)sc2c1CCCC2,2,1,6,-6,-1,-2,.,.
Cc1cc(=O)c2cc(C(=O)O)ccc2[nH]1,.,.,-3,.,.,.,.,.
Cc1oc2c(c(C)cc3oc(=O)c(CC(=O)N[C@@H](CCCNC(N)=O)C(=O)O)c(C)c32)c1C,5,0,2,2,11,-5,.,.
COc1cc(-c2nc3ccccn3c2NCc2ccccc2)ccc1SC1CCCCC1,12,-2,-5,67,45*,-3,84*,52*
Cc1c(C)c2ccc(OCC(=O)N(C)C)c(C)c2oc1=O,12,3,-1,2,79*,-5,148*,125*
COC(=O)C1=CN(Cc2ccc(OC)cc2)C=C(C(=O)OC)C1c1cc(OC)c(OC)c(OC)c1,1,0,-26,0,48*,-3,88*,64*
Cc1ccc2c(CN3CCN(Cc4ccc5c(c4)OCO5)CC3)cc(=O)oc2c1C,0,-3,-10,0,3,-10,.,.
COc1ccccc1CNC(=O)c1ccccc1NS(C)(=O)=O,-7,.,-4,11,29*,0,102*,80*
N=C1C(c2nc3ccccc3c(=O)[nH]2)=C(O)CN1CCO,1,-1,2,0,17,0,.,.
C=CCOc1c(CNc2cccc(C(=O)O)c2)cccc1OC,-4,.,-11,-1,29*,0,39*,53*
